The supplement of paper PMC12282887
± gives the standard deviation of the averaged measurements.

Key:
Test in all cases: promoter activity interaction Z-score (Lux/OD deviation from empty-vector control); higher = stronger promoter induction by the compound
[1] = test system: E. coli BW25113 acrABp lux reporter
Summary of the method: (§1)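 E. coli BW25113 luxCDABE reporter strains grew at 37°C in 40 µl LB Lennox in 384-well plates, with OD600 and luminescence read every 30 min for 12 h. After integration over 0–8 h for wild type or 1–9 h for deletion strains, wells under 10% of the median growth value were removed. Each score is the Z-transformed residual of growth-normalised luminescence fitted against a control.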

[2] = test system: E. coli BW25113 marRABp lux reporter
Summary of the method: as §1

[3] = test system: E. coli BW25113 micFp lux reporter
Summary of the method: as §1

[4] = test system: E. coli BW25113 ompFp lux reporter
Summary of the method: as §1

[5] = test system: E. coli BW25113 robp lux reporter
Summary of the method: as §1

[6] = test system: E. coli BW25113 soxSp lux reporter
Summary of the method: as §1

[7] = test system: E. coli BW25113 tolCp lux reporter
Summary of the method: as §1

[8] = 0.28 µg/ml, genetic background: wild type
[9] = 0.28 µg/ml, genetic background: ΔmarA
[10] = 0.28 µg/ml, genetic background: Δrob
[11] = 0.28 µg/ml, genetic background: ΔsoxS
[12] = 0.56 µg/ml, genetic background: wild type
[13] = 0.56 µg/ml, genetic background: ΔmarA
[14] = 0.56 µg/ml, genetic background: Δrob
[15] = 0.56 µg/ml, genetic background: ΔsoxS
[16] = 1.1 µg/ml, genetic background: wild type
[17] = 1.1 µg/ml, genetic background: ΔmarA
[18] = 1.1 µg/ml, genetic background: Δrob
[19] = 1.1 µg/ml, genetic background: ΔsoxS
[20] = 2.2 µg/ml, genetic background: wild type

CC[C@H]1OC(=O)[C@H](C)[C@@H](O[C@H]2C[C@@](C)(OC)[C@@H](O)[C@H](C)O2)[C@H](C)[C@@H](O[C@@H]2O[C@H](C)C[C@H](N(C)C)[C@H]2O)[C@](C)(O)C[C@@H](C)CN(C)[C@H](C)[C@@H](O)[C@]1(C)O [Azithromycin]
promoter activity interaction Z-score [1, 8]: 0.612 ± 0.28 | promoter activity interaction Z-score [1, 9]: -0.667 ± 0.48 | promoter activity interaction Z-score [1, 10]: 0.324 ± 0.28 | promoter activity interaction Z-score [1, 11]: 0.489 ± 0.8 | promoter activity interaction Z-score [1, 12]: 1.13 ± 0.12 | promoter activity interaction Z-score [1, 13]: 0.048 ± 0.66 | promoter activity interaction Z-score [1, 14]: 2.23 ± 0.08 | promoter activity interaction Z-score [1, 15]: 3.66 ± 1.6 | promoter activity interaction Z-score [1, 16]: 4.08 ± 1 | promoter activity interaction Z-score [1, 17]: 6.35 ± 6.2 | promoter activity interaction Z-score [1, 18]: 3.65 ± 1.2 | promoter activity interaction Z-score [1, 19]: 4.28 ± 1.8 | promoter activity interaction Z-score [1, 20]: 7.14 ± 1.1 | promoter activity interaction Z-score [2, 8]: 0.645 ± 0.36 | promoter activity interaction Z-score [2, 9]: 0.703 ± 1.2 | promoter activity interaction Z-score [2, 10]: 0.528 ± 0.82 | promoter activity interaction Z-score [2, 11]: 0.0278 ± 0.18 | promoter activity interaction Z-score [2, 12]: 1.8 ± 0.42 | promoter activity interaction Z-score [2, 13]: 1.75 ± 0.93 | promoter activity interaction Z-score [2, 14]: 1.66 ± 0.88 | promoter activity interaction Z-score [2, 15]: 3.09 ± 1.8 | promoter activity interaction Z-score [2, 16]: 4.3 ± 0.46 | promoter activity interaction Z-score [2, 17]: 4.49 ± 2 | promoter activity interaction Z-score [2, 18]: 2.983 ± 0.0035 | promoter activity interaction Z-score [2, 19]: 4.44 ± 2.6 | promoter activity interaction Z-score [3, 8]: 0.698 ± 0.19 | promoter activity interaction Z-score [3, 9]: -0.163 ± 0.0028 | promoter activity interaction Z-score [3, 10]: 0.125 ± 0.087 | promoter activity interaction Z-score [3, 11]: 0.248 ± 0.093 | promoter activity interaction Z-score [3, 12]: 0.273 ± 0.86 | promoter activity interaction Z-score [3, 13]: -0.14 ± 0.018 | promoter activity interaction Z-score [3, 14]: 0.558 ± 0.35 | promoter activity interaction Z-score [3, 15]: -0.483 ± 0.018 | promoter activity interaction Z-score [3, 16]: -0.839 ± 0.87 | promoter activity interaction Z-score [3, 17]: -0.439 ± 0.056 | promoter activity interaction Z-score [3, 18]: 0.39 ± 0.33 | promoter activity interaction Z-score [3, 19]: -0.925 ± 0.18 | promoter activity interaction Z-score [3, 20]: -1.39 | promoter activity interaction Z-score [4, 8]: 0.438 ± 0.0074 | promoter activity interaction Z-score [4, 9]: -0.225 ± 0.85 | promoter activity interaction Z-score [4, 10]: 0.663 ± 0.29 | promoter activity interaction Z-score [4, 11]: 0.266 ± 1.3 | promoter activity interaction Z-score [4, 12]: 1.95 ± 0.52 | promoter activity interaction Z-score [4, 13]: 1.13 ± 0.094 | promoter activity interaction Z-score [4, 14]: 3.25 ± 1.9 | promoter activity interaction Z-score [4, 15]: 2.77 ± 0.12 | promoter activity interaction Z-score [4, 16]: 0.0139 ± 0.62 | promoter activity interaction Z-score [4, 17]: 0.739 ± 3.3 | promoter activity interaction Z-score [4, 18]: -0.756 ± 0.22 | promoter activity interaction Z-score [4, 19]: 3.18 ± 1.5 | promoter activity interaction Z-score [5, 8]: -0.606 ± 0.46 | promoter activity interaction Z-score [5, 9]: -2.26 ± 0.22 | promoter activity interaction Z-score [5, 10]: -1.42 ± 0.052 | promoter activity interaction Z-score [5, 11]: -1.11 ± 0.5 | promoter activity interaction Z-score [5, 12]: -1.97 ± 0.83 | promoter activity interaction Z-score [5, 13]: -2.42 ± 0.28 | promoter activity interaction Z-score [5, 14]: -1.4 ± 0.26 | promoter activity interaction Z-score [5, 15]: -1.99 ± 0.19 | promoter activity interaction Z-score [5, 16]: -3.21 ± 1 | promoter activity interaction Z-score [5, 17]: -3.49 ± 0.67 | promoter activity interaction Z-score [5, 18]: -2.09 ± 0.15 | promoter activity interaction Z-score [5, 19]: -2.73 ± 0.21 | promoter activity interaction Z-score [5, 20]: -3.03 | promoter activity interaction Z-score [6, 8]: 0.146 ± 0.018 | promoter activity interaction Z-score [6, 9]: -0.132 ± 0.027 | promoter activity interaction Z-score [6, 10]: 0.101 ± 0.33 | promoter activity interaction Z-score [6, 11]: 0.569 ± 0.9 | promoter activity interaction Z-score [6, 12]: 0.342 ± 0.019 | promoter activity interaction Z-score [6, 13]: -0.134 ± 0.052 | promoter activity interaction Z-score [6, 14]: 0.401 ± 0.02 | promoter activity interaction Z-score [6, 15]: 1.917 ± 0.018 | promoter activity interaction Z-score [6, 16]: 2.27 ± 0.33 | promoter activity interaction Z-score [6, 17]: 1.16 ± 0.1 | promoter activity interaction Z-score [6, 18]: 1.69 ± 0.21 | promoter activity interaction Z-score [6, 19]: 2.06 ± 0.22 | promoter activity interaction Z-score [6, 20]: 2.59 ± 1.8 | promoter activity interaction Z-score [7, 8]: 1.23 ± 0.81 | promoter activity interaction Z-score [7, 9]: 0.138 ± 0.034 | promoter activity interaction Z-score [7, 10]: 0.66 ± 0.69 | promoter activity interaction Z-score [7, 11]: 2.05 ± 0.54 | promoter activity interaction Z-score [7, 12]: 1.21 ± 1.3 | promoter activity interaction Z-score [7, 13]: 0.283 ± 0.058 | promoter activity interaction Z-score [7, 14]: 1.89 ± 0.14 | promoter activity interaction Z-score [7, 15]: 2.57 ± 1.3 | promoter activity interaction Z-score [7, 16]: 3.44 ± 0.47 | promoter activity interaction Z-score [7, 17]: 1.58 ± 1.8 | promoter activity interaction Z-score [7, 18]: 4.99 ± 0.58 | promoter activity interaction Z-score [7, 19]: 4.53 ± 2 | promoter activity interaction Z-score [7, 20]: 5.2 ± 2.8
